Assay results reported in the supplement of paper PMC10849652.
Targets with a hit are over-represented here; the source holds about 8,800 in all. About 0.5% of all pairs of compound and target were hits.

Compound: CC1=CC=C(C=C1)SC2=C3C=C(SC3=CN=C2)C(=O)N
Experiment: log2 fold change, soluble protein after heating vs DMSO (PISA); higher = thermal stabilisation; K562 lysate, 10 uM; active = over 0.2 and 3.5 SD of the protein, either way, in both replicates (recomputed)
Outline: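 The values are log-two fold changes in thermal stability compared with solvent controls and come from duplicates. They were obtained by TMTpro 16plex LC-MS/MS, with channel sums equalised, on the supernatant after 21,000xg for 90 min. That supernatant came from crude K562 extract at 1 mg/mL protein treated with 10 μM compound for 30 min, heated for 3 min across 48°C-58°C, pooled and brought to 0.5% NP-40 at 4°C.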

Chain of UniProt P48059 (P48059 whole entry, looked up): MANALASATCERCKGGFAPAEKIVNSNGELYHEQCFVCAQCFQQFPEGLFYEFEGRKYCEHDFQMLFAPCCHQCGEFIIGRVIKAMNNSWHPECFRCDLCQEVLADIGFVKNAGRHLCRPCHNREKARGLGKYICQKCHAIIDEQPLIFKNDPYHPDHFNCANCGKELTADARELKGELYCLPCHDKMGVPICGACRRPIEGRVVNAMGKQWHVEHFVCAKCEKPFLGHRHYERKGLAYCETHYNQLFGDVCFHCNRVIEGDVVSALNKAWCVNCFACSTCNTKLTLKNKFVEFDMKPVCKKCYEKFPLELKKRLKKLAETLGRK
Chain of UniProt Q9GZY8 (Q9GZY8 whole entry, looked up): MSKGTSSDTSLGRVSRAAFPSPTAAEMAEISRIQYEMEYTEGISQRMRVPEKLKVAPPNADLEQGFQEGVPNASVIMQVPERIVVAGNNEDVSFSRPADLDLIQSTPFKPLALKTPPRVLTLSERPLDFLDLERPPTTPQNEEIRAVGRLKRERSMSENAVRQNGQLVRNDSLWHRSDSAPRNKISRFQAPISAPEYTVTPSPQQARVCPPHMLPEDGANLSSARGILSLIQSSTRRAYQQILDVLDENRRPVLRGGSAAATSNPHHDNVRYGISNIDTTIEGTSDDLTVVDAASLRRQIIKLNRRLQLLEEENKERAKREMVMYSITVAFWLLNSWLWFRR
Chain of UniProt Q15031 (Q15031 whole entry, looked up): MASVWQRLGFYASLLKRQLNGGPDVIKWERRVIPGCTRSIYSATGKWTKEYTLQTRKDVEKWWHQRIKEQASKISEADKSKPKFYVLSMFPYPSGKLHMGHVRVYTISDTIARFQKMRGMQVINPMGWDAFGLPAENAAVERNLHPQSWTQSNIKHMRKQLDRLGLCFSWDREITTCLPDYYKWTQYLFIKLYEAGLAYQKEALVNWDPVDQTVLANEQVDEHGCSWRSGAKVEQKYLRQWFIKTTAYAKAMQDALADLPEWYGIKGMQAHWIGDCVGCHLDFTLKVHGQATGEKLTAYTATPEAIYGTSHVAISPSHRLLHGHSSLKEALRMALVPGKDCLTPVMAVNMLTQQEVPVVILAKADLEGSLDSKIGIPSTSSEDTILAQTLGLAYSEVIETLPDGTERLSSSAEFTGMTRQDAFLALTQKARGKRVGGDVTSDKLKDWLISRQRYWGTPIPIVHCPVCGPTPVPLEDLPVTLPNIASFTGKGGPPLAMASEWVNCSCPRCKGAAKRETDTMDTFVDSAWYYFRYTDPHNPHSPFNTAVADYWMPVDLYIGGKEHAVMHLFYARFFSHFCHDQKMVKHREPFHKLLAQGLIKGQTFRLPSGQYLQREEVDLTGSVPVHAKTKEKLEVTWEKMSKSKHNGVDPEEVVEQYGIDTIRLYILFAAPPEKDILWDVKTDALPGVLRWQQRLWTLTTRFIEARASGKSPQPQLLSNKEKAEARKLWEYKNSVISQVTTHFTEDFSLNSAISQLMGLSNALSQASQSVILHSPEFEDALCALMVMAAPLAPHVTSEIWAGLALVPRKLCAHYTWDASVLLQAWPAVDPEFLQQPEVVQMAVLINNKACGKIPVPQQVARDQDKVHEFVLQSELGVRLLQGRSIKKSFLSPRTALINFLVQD
Chain of UniProt Q9H0B6 (Q9H0B6 whole entry, looked up): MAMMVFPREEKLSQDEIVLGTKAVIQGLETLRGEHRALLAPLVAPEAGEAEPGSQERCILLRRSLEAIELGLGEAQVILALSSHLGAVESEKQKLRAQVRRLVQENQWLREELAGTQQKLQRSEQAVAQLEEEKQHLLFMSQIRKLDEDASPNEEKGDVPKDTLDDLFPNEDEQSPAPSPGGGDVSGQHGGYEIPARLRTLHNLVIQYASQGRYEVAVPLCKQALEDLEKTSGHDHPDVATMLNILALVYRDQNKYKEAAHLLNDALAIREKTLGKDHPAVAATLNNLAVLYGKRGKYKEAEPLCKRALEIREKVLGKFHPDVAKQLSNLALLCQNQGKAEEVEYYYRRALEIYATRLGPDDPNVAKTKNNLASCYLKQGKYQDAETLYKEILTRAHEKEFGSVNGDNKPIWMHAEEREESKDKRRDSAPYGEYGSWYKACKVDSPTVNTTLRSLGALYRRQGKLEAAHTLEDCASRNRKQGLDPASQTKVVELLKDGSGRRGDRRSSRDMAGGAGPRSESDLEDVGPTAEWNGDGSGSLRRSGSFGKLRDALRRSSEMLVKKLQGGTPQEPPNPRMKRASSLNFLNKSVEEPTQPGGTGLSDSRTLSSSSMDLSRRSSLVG
Chain of UniProt Q13601 (Q13601 whole entry, looked up): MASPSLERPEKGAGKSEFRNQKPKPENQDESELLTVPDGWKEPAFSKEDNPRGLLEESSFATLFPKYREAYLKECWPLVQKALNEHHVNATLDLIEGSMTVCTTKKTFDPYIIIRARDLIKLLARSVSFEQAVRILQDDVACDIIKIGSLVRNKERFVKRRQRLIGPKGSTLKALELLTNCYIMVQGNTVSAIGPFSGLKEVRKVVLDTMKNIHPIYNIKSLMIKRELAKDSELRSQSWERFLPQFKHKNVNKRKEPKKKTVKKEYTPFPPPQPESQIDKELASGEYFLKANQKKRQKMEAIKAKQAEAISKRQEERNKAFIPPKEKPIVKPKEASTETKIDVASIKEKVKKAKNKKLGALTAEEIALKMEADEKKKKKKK
Chain of UniProt P27448 (P27448 whole entry, looked up): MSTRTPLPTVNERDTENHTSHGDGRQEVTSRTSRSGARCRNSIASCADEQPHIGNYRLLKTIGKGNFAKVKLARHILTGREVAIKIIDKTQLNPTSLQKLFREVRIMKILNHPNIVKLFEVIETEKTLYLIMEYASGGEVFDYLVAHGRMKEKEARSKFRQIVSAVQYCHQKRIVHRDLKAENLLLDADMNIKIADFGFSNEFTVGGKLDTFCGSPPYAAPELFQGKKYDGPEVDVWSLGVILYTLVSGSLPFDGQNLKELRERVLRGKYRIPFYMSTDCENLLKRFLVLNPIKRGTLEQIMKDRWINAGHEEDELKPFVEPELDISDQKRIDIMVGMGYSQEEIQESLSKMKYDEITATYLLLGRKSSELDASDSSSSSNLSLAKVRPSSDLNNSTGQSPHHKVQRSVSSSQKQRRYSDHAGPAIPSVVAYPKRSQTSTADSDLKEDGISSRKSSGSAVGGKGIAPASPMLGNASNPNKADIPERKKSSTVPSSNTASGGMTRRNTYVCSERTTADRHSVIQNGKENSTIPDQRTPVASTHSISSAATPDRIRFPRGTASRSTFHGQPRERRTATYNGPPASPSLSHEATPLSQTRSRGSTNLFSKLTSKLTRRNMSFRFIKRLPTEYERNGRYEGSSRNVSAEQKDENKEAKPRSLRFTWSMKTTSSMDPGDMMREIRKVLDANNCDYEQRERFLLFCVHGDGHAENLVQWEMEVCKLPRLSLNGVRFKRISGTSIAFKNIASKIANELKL
Chain of UniProt O00629 (O00629 whole entry, looked up): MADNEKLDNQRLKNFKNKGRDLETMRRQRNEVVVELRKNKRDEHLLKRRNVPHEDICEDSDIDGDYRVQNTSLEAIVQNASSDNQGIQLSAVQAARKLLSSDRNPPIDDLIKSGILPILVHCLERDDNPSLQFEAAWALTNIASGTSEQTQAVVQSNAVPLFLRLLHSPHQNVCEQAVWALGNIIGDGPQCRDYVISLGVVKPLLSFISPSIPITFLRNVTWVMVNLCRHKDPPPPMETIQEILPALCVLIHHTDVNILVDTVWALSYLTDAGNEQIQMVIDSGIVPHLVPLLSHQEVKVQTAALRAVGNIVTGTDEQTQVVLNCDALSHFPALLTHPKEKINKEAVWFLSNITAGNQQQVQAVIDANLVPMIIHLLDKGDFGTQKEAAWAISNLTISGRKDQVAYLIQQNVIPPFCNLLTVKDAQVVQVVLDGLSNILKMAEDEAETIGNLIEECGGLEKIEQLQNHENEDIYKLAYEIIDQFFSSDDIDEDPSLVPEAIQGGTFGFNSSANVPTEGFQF
Chain of UniProt Q00013 (Q00013 whole entry, looked up): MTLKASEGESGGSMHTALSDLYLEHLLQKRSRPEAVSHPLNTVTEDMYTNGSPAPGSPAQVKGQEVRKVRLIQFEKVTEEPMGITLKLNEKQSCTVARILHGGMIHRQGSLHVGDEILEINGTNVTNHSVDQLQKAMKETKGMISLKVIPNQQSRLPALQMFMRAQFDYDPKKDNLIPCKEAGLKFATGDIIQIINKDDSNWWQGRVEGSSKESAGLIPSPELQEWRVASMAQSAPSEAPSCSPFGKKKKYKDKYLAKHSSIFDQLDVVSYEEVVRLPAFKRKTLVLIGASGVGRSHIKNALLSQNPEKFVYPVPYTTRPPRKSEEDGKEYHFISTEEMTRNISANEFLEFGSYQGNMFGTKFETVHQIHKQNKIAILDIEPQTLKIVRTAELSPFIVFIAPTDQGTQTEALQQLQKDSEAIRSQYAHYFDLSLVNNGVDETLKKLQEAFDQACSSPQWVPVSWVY
Chain of UniProt P27361 (P27361 whole entry, looked up): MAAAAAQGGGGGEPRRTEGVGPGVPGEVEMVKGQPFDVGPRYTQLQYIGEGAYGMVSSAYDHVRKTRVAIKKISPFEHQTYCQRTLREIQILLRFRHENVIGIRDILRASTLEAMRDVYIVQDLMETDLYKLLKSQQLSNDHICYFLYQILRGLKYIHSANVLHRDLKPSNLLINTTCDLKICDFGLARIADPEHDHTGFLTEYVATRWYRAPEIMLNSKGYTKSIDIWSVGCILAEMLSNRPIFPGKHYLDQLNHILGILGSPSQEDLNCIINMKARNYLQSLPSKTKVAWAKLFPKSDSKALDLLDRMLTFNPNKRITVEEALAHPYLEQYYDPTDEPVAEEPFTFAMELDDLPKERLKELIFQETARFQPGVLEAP
Chain of UniProt O14880 (O14880 whole entry, looked up): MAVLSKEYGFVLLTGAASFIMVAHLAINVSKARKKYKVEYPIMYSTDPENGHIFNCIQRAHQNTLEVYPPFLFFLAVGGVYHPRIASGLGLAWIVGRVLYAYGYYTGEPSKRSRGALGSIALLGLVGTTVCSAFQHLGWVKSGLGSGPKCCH

Target	log2 fold change
MED16 (UniProt Q9Y2X0)	0.005 (inactive)
LAP3 (UniProt P28838)	-0.018 (inactive)
LUZP1 (UniProt Q86V48)	0.017 (inactive)
KSR1 (UniProt Q8IVT5)	-0.074 (inactive)
LTN1 isoform 3 (UniProt O94822)	0.019 (inactive)
MAP2K3 isoform 3 (UniProt P46734)	0.114 (inactive)
MRPL46 (UniProt Q9H2W6)	0.021 (inactive)
MCU (UniProt Q8NE86)	-0.023 (inactive)
KIF14 (UniProt Q15058)	-0.012 (inactive)
KIF15 (UniProt Q9NS87)	-0.015 (inactive)
MAP3K4 (UniProt Q9Y6R4)	-0.027 (inactive)
LIMS1 isoform 3 (UniProt P48059)	-0.006 (inactive)
KIF11 (UniProt P52732)	0.015 (inactive)
KIFC1 (UniProt Q9BW19)	0.002 (inactive)
MAT2B (UniProt Q9NZL9)	-0.005 (inactive)
MFF isoform 2 (UniProt Q9GZY8)	-0.024 (inactive)
KPNA2 (UniProt P52292)	0.041 (inactive)
MED8 isoform 2 (UniProt Q96G25)	-0.058 (inactive)
MAPK8 isoform 3 (UniProt P45983)	-0.012 (inactive)
MGST3 (UniProt O14880)	-0.025 (inactive)

Target	log2 fold change
KIF4A (UniProt O95239)	0.048 (inactive)
MPP1 (UniProt Q00013)	-0.004 (inactive)
MAP4 (UniProt E7EVA0)	-0.027 (inactive)
LARS2 (UniProt Q15031)	0.028 (inactive)
LIMK2 isoform 3 (UniProt P53671)	-0.073 (inactive)
KPNA4 (UniProt O00629)	-0.018 (inactive)
MAP7D3 (UniProt Q8IWC1)	-0.039 (inactive)
METTL7A (UniProt Q9H8H3)	-0.035 (inactive)
LYN (UniProt P07948)	-0.126 (inactive)
LUC7L (UniProt Q9NQ29)	0.02 (inactive)
LYSMD3 (UniProt Q7Z3D4)	-0.01 (inactive)
KRR1 (UniProt Q13601)	-0.027 (inactive)
METTL2A (UniProt Q96IZ6)	0.002 (inactive)
MARK3 (UniProt P27448)	0 (inactive)
MLH1 (UniProt P40692)	0.03 (inactive)
KLC2 (UniProt Q9H0B6)	-0.012 (inactive)
MCCC1 (UniProt Q96RQ3)	0.013 (inactive)
MAPK3 (UniProt P27361)	-0.028 (inactive)
MITD1 (UniProt Q8WV92)	-0.027 (inactive)
